# In the OligoGym collection:
# Molecular target: BST2
# Experiment: pooled miR-30 sensor sort-seq; sequence = guide strand
# Conditions: shRNA
# Further: reference of the scale not given here.
row,Sequence,sensor-assay potency score (higher = more potent)
1,ATGTAGTGATCTCTCCCTCAAG,-1.69
2,TTTGTCCTTGGGCCTTCTCTGC,-1.64
3,ATTCTCACGCTTAAGACCTGGT,-0.0201
4,TAATGTAGTGATCTCTCCCTCA,0.239
5,TACTTCTTGTCCGCGATTCTCA,-0.543
6,TGGTTTTCTCTTCTCAGTCGCT,-0.752
7,TCAGTCGCTCCACCTCTGCAGA,-1.23
8,ATTAGGGCCATCACAGTGTGGT,-0.491
9,TTTAATGTAGTGATCTCTCCCT,0.397

# Molecular target: BTAF1
# Experiment: as above
# Conditions: shRNA
row,Sequence,sensor-assay potency score (higher = more potent)
1,TTGATCTTGCATATTCCTGGGC,0.499
2,TACAGCAACAAAGTGCTCCTAA,0.633
3,TTTACTGCTTTTGACAACTTTG,-1.03
4,TAACCAGTTCACACCATCCTGC,-0.839
5,TAGAGTGTAATTATACCTCTGT,0.377
6,TAAAGTATTAATTACATCCTGA,-0.104
7,TAAGAGTACAATAATAGTCTTG,-0.191
8,TAGAACTTTCGGAAGTAGGTTC,-0.237
9,TAATACTATTTGTTGAAGCTGT,0.361
10,TTTTGATCTTGCATATTCCTGG,-0.211
11,TTACTCAACAGTTCCATCCAAA,-0.305
12,TAGCTTCAACAGCTTGTCCTGC,-0.281
